SMARCA2 activ: activators of SMARCA2 function. MG213 cells, MMTV-luciferase reporter, dexamethasone, overnight. activation, % at 9.1 µM. 1% of 370,000 active; in the data active = activation above about 7.8%;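 note: 0% = vehicle wells and 100% = reference activator wells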
HSF1 activator: increases HSF-1 driven luciferase reporter signal; 1.7% of 300,000 active; NIH3T3-HGL HSF-1 luciferase reporter, MG132, 8 h; 100% = twice DMSO control signal; activation, % at 9 µM;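 active = mean replicate activation of at least 50% with a set share of replicates each reaching 50%; inconclusive = only one of those two conditions met; inactive = mean below 50% and too few replicates reaching it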;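 note: 0% = median of the neutral control wells and 100% = twice that signal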
HSF1 inh: HSF1 inhibition; activity change, negative = inhibition, % at 7.5 µM (by protocol); 0.77% of 300,000 active; AID 2098; NIH3T3-HGL HSE-luciferase, MG132-induced, luminescence 8 h; hits give low values;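 active = more than half of replicate wells show activity change below -50%, luminescence cut by over half; inconclusive = some wells, but at most half, below -50%; inactive = no replicate well below -50%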;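 note: luciferase reports HSF-1 transcriptional activity via heat shock element; 0% = median of DMSO wells and -100% = zero luminescence signal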
MITF TRPM1 HTS: increases MITF-driven TRPM1 promoter luciferase signal | SK-MEL-5 TRPM1-promoter luciferase, 24 h; % of positive control, neutral wells = 0 | activation, % at 12.5 µM | 0.75% of 300,000 active | AID 588334;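 active = mean activation of at least 80% with every replicate also reaching 80%; inconclusive = mean reaches 80% but some replicate falls short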;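 note: 0% = neutral control wells and 100% = parthenolide positive control wells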
esBAF inh: blocks esBAF chromatin remodeling in mouse ES cells; reporter increase, % at 12.5 µM; Bmi1-luciferase knock-in reporter, 24 h; 100% = twice the neutral-well signal; 2% of 350,000 active; AID 602393; in the data active = activation above about 40%; inconclusive = no clear call, values can overlap the other calls;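 note: 0% = median of the plate's neutral control wells and 100% = double that signal; a rise in the Bmi1 reporter signal indicates esBAF inhibition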
Wnt bcat act: activates Wnt/beta-catenin signaling in a reporter cell assay; activator, plate reader; activation, % at 9.35 µM; 1.2% of 300,000 active; AID 743398; in the data active = activation above about 30%, passing the limit was not always enough; inconclusive = no clear call, values can overlap the other calls;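 note: 0% = neutral control wells and 100% = positive control wells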
SMARCA2 act conf: SMARCA2 activation, confirmation screen; shares compounds with SMARCA2 activ; 30% of 3,500 active; MG213 cells, MMTV-luciferase with dexamethasone, luminescence, overnight; MG213 cells expressing E1A, Rb sequestered; DMSO wells 0%, reference activator 100%; activation, % at 9.1 µM;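 active = activation above its plate's cutoff, the mean activation of tested wells plus 3 SD, cut at about 7.9% in these data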
GAL4-VP16 Luc: counter-screen for SMARCA2 activators: GAL4-VP16 luciferase reporter activation; shares compounds with SMARCA2 activ; HEK293 GAL4-VP16 pG5luc reporter, luciferase luminescence; scaled: DMSO wells 0%, SAHA wells 100%; AID 686939; 41% of 3,500 active; activation, % at 9.1 µM;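 active = activation above the solvent-only control well mean plus 3 SD, averaged across control plates, cut at about 5.2% in these data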
Numbers without * were called inactive; ? = inconclusive; . = not tested or not shown. An excerpt weighted towards active compounds, which were near 4.3% of everything screened.

SMILES | SMARCA2 activ | HSF1 activator | HSF1 inh | MITF TRPM1 HTS | esBAF inh | Wnt bcat act | SMARCA2 act conf | GAL4-VP16 Luc
O=c1oc(-c2ccccc2)nc2sc3c(c12)CCC3 | -1.6 | -27.2 | -3.0 | 9.8 | . | -0.2 | . | .
COC(=O)c1ccccc1NC(=O)N1CCc2ccc(NC(=O)c3ccccn3)cc2C1 | 8.1* | 25.0 | 17.0 | 47.0 | ? | 28.4 | 5.7 | 7.5*
C[C@H](CO)N1C[C@H](C)[C@H](CN(C)C(=O)C2CCCCC2)Oc2ncc(C#CC3CCCCC3)cc2C1=O | . | . | . | . | -0.5 | . | . | .
Nc1nc(-c2ccccc2)nn1C(=O)c1ccco1 | -3.1 | -0.9 | 3.1 | -4.3 | . | 0.1 | . | .
O=C(NCCc1cn2ccccc2n1)c1ccccc1F | 2.6 | 3.9 | 5.2 | 17.4 | 6.7 | . | . | .
O=C(Nc1nc2ccsc2c(=O)s1)c1ccco1 | 13.5* | 34.5 | 14.3 | . | . | 42.7* | 10.0* | 6.4*
Oc1ccccc1C=Nc1ccccc1-c1nc2ccccc2[nH]1 | 8.3* | 28.0 | 7.2 | 34.9 | . | 26.6 | 4.5 | 10.5*
COc1ccc(-c2cc(-c3ccc(OC)c(OC)c3)n[nH]2)c(O)c1 | 1.6 | 11.3 | 15.4 | . | . | . | . | .
Cc1ccc2nc(-c3ccc(NC(=O)CNC4CC4)cc3)sc2c1 | 10.9* | 9.4 | 5.1 | 53.7 | . | 5.7 | 8.5* | 10.3*
O=C(NC1CCCCC1)c1ccc(-c2ccccc2[N+](=O)[O-])o1 | 10.7* | 43.9 | 27.2 | 11.2 | 89.2* | 24.9 | 8.7* | 12.3*
CCS(=O)(=O)NCC[C@@H]1CC[C@@H](NC(=O)C2CCCCC2)[C@H](CO)O1 | . | . | . | . | 0.3 | . | . | .
CC(C)NC(=O)Nc1ccc2c(c1)CC(=O)N([C@H](C)CO)C[C@H](C)[C@H](CN(C)C)O2 | . | . | . | . | -2.3 | . | . | .
O=C(CSc1nnc(NC2CC2)s1)c1ccc[nH]1 | 12.0* | . | . | 46.8 | . | -5.2 | 10.3* | 7.3*
COC(=O)Nc1ccc(SCC(=O)c2ccccc2)cc1 | 3.2 | 22.6 | 4.4 | 13.5 | . | -1.9 | . | .
CC(C)c1cc(C(=O)NC2CCCCC2)no1 | 0.8 | 13.6 | 2.3 | 62.9 | 8.7 | . | . | .
Fc1ccc(N/N=C/c2cccnc2)c(F)c1 | 8.4* | 16.5 | 8.6 | 31.5 | . | 4.1 | 1.4 | 0.9
COc1cc2c3nnc(-c4ccccc4)c-3cn(Cc3ccccc3F)c2cc1OC | 9.9* | 4.6 | 7.0 | . | . | -17.0 | 17.6* | 2.2
CC(=O)N(C)C[C@@H]1Oc2ncc(C#CC(C)(C)O)cc2C(=O)N([C@H](C)CO)C[C@@H]1C | . | . | . | . | -2.7 | . | . | .
COc1ccc(/C=C/c2nc(S(=O)(=O)c3ccccc3)c(N(C)C)o2)cc1 | 9.6* | 16.8 | 6.3 | 2.3 | -2.3 | -1.4 | -4.9 | -1.6
FC(F)(F)c1cccc(-c2nc(-c3ccncc3)no2)c1 | 9.2* | 8.1 | 2.3 | . | 16.8 | 4.4 | 6.4 | 4.2
Nc1cccc(C(=O)OCC(=O)Nc2cccc3c2C(=O)c2ccccc2C3=O)c1 | 6.7 | -1.3 | -9.6 | -18.3 | . | -1.2 | . | .
Cc1cc(C(=O)Nc2cccc3c2O[C@@H](CN(C)S(=O)(=O)c2cccs2)[C@@H](C)CN([C@H](C)CO)C3=O)n(C)n1 | . | . | . | . | -1.0 | . | . | .
C[C@@H]1CN([C@@H](C)CO)C(=O)c2cc(NC(=O)Cc3ccccc3)ccc2O[C@@H](C)CCCCO[C@H]1CN(C)Cc1ccc(C(F)(F)F)cc1 | . | . | . | . | -0.9 | . | . | .
Cc1cc(O)cc(O[C@H]2OC(CO)[C@H](O)[C@@H](O)[C@H]2O)c1 (stereo partly specified) | 0.9 | -3.7 | -5.1 | -4.8 | -6.2 | -0.9 | . | .
COc1cc(/C=C/c2nc3ccccc3s2)cc(OC)c1O | 11.1* | 32.2 | -0.4 | 39.3 | 40.0 | 10.5 | 3.0 | 2.2
SMILES | SMARCA2 activ | HSF1 activator | HSF1 inh | MITF TRPM1 HTS | esBAF inh | Wnt bcat act | SMARCA2 act conf | GAL4-VP16 Luc
OC[C@@H]1Nc2ccc(C#Cc3ccc(F)cc3)cc2[C@H]2[C@@H]1CCN2Cc1nccs1 | . | . | . | . | 6.0 | . | . | .
O=C(C[C@@H]1C[C@@H]2c3cc(NC(=O)C4CCOCC4)ccc3O[C@@H]2[C@H](CO)O1)NCc1ccccc1F | . | . | . | . | 0.2 | . | . | .
COc1ccccc1S(=O)(=O)N1C[C@H](O)COC[C@H]2O[C@H](CC(=O)O)CC[C@@H]21 | . | . | . | . | -7.0 | . | . | .
CC(=O)NCc1ccc(C(=O)CCl)s1 | 9.0* | 0.1 | -5.8 | -34.9 | -2.5 | 0.1 | 10.1* | 8.0*
Cc1ccccc1S(=O)(=O)N1[C@@H](C#N)[C@H](c2ccc(-c3ccccc3)cc2)[C@@H]1CO | . | . | . | . | 2.1 | . | . | .
CCC(=O)N(C)C[C@@H]1Oc2ncc(-c3ccc(C#N)cc3)cc2C(=O)N([C@H](C)CO)C[C@@H]1C | . | . | . | . | 0.9 | . | . | .
c1cc(-c2cc3cc4c(cc3cn2)OCO4)cs1 | 8.9* | . | . | ? | 76.6* | 49.7* | 3.3 | 7.9*
O=c1[nH]cnc2cc(-c3ccc(Br)cc3)sc12 | 10.5* | 43.6 | 17.3 | 57.1 | 16.7 | 20.8 | 5.2 | 3.1
COc1ccccc1Oc1ccccc1[N+](=O)[O-] | 10.0* | 7.5 | 4.1 | -0.2 | . | 0.7 | -0.2 | 2.8
CCC(C(=O)Nc1ccc2c(c1)OCCO2)n1nnc2ccccc2c1=O (stereo unspecified) | 8.7* | 12.4 | 10.5 | 88.2* | 59.4* | 14.6 | 2.0 | 6.1*
CC(=O)Nc1cc(-c2ccc(F)cc2)[nH]n1 | 11.1* | 9.4 | -0.4 | -6.5 | . | -0.2 | 0.0 | 1.2
CCC(C)[C@H](NC(=O)OC(C)(C)C)C(=O)NCC1CCC(C(=O)N[C@@H](Cc2ccccc2)C(=O)O)CC1 (stereo partly specified) | 2.3 | 9.1 | 2.1 | -6.8 | -2.3 | -2.0 | . | .
O=C(/C=C/NNC(=O)c1ccccc1)c1ccccc1 | 5.8 | 18.7 | 15.0 | 7.8 | 16.2 | . | . | .
OCC(Cc1ccccc1)Nc1c2ccccc2nc2ccccc12 (stereo unspecified) | 9.8* | 3.9 | -0.2 | 33.8 | . | 0.3 | 5.4 | 2.4
NS(=O)(=O)c1ccc(Oc2ccc(S(N)(=O)=O)cc2)cc1 | -2.6 | 1.9 | 4.9 | -6.4 | . | -12.1 | . | .
O=C1NC(=S)N/C1=C/c1cc2c(cc1[N+](=O)[O-])OCO2 | 11.0* | 27.0 | 4.2 | -8.8 | -5.4 | 1.4 | 1.9 | 2.6
O=C(COc1ccc(Br)cc1Cl)NC(=O)Nc1ccc2c(c1)OCCO2 | 2.9 | 6.0 | -4.7 | 16.3 | . | 8.4 | . | .
Cc1ccc(-n2c(C)c(C)c3c(NCCCO)ncnc32)cc1 | 10.2* | 28.5 | 24.8 | 72.9 | 59.3* | 10.3 | 12.4* | 8.6*
